Assay outcomes: PubChem, National Center for Advancing Translational Sciences (NCATS)
Six1-Eya2 blk: blocks human Six1 binding to Eya2; activity change, % (concentration not given with the values); AID 651725; 360,000 tested, 0.56% active; AlphaScreen GST-Six1/His-Eya2 binding, biochemical; hits give low values; in the data active = activity change below about -65%; inconclusive = mostly about -30% to -63%
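AlphaScreen with GST-Six1 and His-Eya2 (5X mix: 250 nM and 500 nM), glutathione donor and nickel acceptor beads; buffer 50 mM Tris pH 8.0, 300 mM NaCl, 1 mM TCEP; 1 h at 37 C in the dark.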
IL-1B inflam inh: inflammasome signaling inhibition, IL-1 beta readout; THP-1 LPS/ATP IL-1B secretion, AlphaLISA, 16 h; hits give low values; activity change, % at 57.5 µM; 360,000 tested, 4.7% active; in the data active = activity change below about -50%; inconclusive = mostly about -30% to -49%
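Secreted IL-1B measured by AlphaLISA bead assay after 16 h compound exposure of THP-1 cells; compounds (final up to 57.5 uM) added 1 h before LPS (250 ng/mL) and ATP (1.25 mM) stimulation; lower signal means less secretion.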
TDP1 cell noCPT: qHTS for Inhibitors of human tyrosyl-DNA phosphodiesterase 1 (TDP1): qHTS in cells in absence of CPT; DT40 Tdp1-/- hTDP1 cells, no CPT, ATP luminescence, 48 h; Potency, µM (highest dose often 46.2 µM), for the others: top-dose activity change, negative = growth inhibition, most hits filed as inhibitors; 420,000 tested, 15% active; AID 686978, 2013; note: potency is the fitted concentration of half-maximal effect; nearly all actives have a fitted effect of over 55% in size
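Growth of hTDP1-complemented DT40 Tdp1-knockout cells is measured by ATP luminescence after at least 48 hr compound exposure at 37 °C, with DMSO substituting for the 20 nM CPT used in the parallel screen.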
TDP1 inh: inhibitors of human tyrosyl-DNA phosphodiesterase TDP1 | Q9NUW8 | recombinant TDP1, AlphaScreen DNA substrate cleavage | Potency, µM (titrated, usually from 130 µM), for inactives: top-dose activity change, negative = inhibition, hits mostly inhibitors | 350,000 tested, 0.28% active | AID 485290; note: potency is the fitted concentration of half-maximal effect; nearly all actives have a fitted effect of over 40% in size
Target sequence (Q9NUW8 whole entry, looked up): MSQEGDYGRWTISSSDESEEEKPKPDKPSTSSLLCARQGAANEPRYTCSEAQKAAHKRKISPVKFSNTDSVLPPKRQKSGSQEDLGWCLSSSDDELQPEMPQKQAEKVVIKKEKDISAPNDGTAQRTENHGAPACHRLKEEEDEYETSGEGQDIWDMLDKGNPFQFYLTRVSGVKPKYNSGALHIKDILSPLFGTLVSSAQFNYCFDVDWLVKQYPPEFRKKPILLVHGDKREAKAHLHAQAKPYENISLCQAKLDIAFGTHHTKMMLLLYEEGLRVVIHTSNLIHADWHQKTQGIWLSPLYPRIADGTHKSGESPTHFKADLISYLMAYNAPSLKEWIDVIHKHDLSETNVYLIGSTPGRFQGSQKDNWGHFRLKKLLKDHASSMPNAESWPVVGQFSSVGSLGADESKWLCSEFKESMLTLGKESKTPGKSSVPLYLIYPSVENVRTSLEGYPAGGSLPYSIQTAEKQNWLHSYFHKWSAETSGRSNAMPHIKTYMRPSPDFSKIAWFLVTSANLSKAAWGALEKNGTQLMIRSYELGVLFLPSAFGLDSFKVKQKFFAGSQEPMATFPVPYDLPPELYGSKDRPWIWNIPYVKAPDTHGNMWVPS
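Recombinant E. coli-expressed Tdp1 (1 nM) preincubated with compound 15 min at RT, then 5'-biotin/3'-phosphotyrosine-FITC DNA substrate (15 nM) added for 5 min. AlphaScreen beads (10 ug/ml) added, 10 min RT; tyrosine-FITC cleavage read as signal loss.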
CtBP-E1A blk: CtBP/E1A binding inhibition. 340,000 tested, 0.49% active. activity change, % (no concentration beside the values). AID 651724. AlphaScreen GST-E1A/His-CtBP binding, 1536-well; hits give low values; in the data active = activity change below about -65%; inconclusive = mostly about -30% to -63%
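Steps: dispense buffer (Tris pH 8.0, NaCl 300 mM, TCEP 1 mM, BSA, Tween 20); add 5X protein mix (GST-E1A, His-CtBP, 125 nM each); pin 23 nL compound; 2 h at 37 °C, dark; add 5X beads (50 ug/mL); 1 h; read.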
TDP1 cell CPT: growth inhibition of DT40 Tdp1-/-;hTDP1 cells with camptothecin (screen for TDP1 inhibitors); 420,000 tested, 12% active; Potency, µM (top dose mostly 46.2 µM), for the others: top-dose activity change, negative = growth inhibition, usual class: inhibitors; chicken DT40 Tdp1-/-;hTDP1 cells + 20 nM CPT, ATP luminescence, 48 h; note: potency is the fitted concentration of half-maximal effect; nearly all actives have a fitted effect of over 55% in size
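Chicken DT40 Tdp1-/- cells stably complemented with human TDP1 were seeded at 400 cells/well in medium containing 20 nM camptothecin, exposed to pin-transferred compounds, and grown at 37 °C for at least 48 hr. Viability was read as ATP luminescence.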
Starred values were filed as active, the others as inactive; i = inactive; ? = inconclusive; . = not tested or not shown; [ ] = dose if it differs, or a comment. The list is not random: actives were taken first. Their share in the collection is about 18%. Unless noted, calls come from the whole dose curve; as a rule, active = well fitted curve in the direction sought with a large enough effect; inconclusive = small, poorly fitted or top-dose-only effect, or another doubt; inactive = no such curve, though single readings can be large; an effect the other way counts as inactive or inconclusive. % is set by controls: 0 for no effect and ±100 for the full control effect.

SMILES	Six1-Eya2 blk	IL-1B inflam inh	TDP1 cell noCPT	TDP1 inh	CtBP-E1A blk	TDP1 cell CPT
CN1CCN(c2ccc(Cl)cc2NC(=O)c2nn(-c3ccccc3)c(=O)c3ccccc23)CC1	2	-18	9.2µM*	0%	0	?
O=C(COc1ccccc1)N1CCN(c2nnc(-c3ccccc3)c3ccccc23)CC1	-19	-18	16µM*	7%	-24	13µM*
COc1cc(-c2nnc(NC(=O)CCS(=O)(=O)c3ccccc3)o2)cc(OC)c1OC	?	-55*	15µM*	1%	5	16µM*
CC1(C)CC2CC(C)(CN2C(=S)Nc2ccccc2F)C1 (configuration not stated)	-1	27	13µM*	5%	14	21µM*
Cc1ccc(/C=N\Nc2nc3ccc(Cl)cc3[nH]2)o1	-10	?	21µM*	6%	-1	?
CCOC(=O)c1c(NC(=O)C2C3C=CC(C3)C2C(=O)O)sc2c1CCCC2 (configuration not stated)	-7	30	?	6%	-6	?
COc1cc(/C=C/C2=NC(=O)C(C)(C)O2)ccc1O	0	-22	-12%	-3%	8	?
COC(=O)[C@@]12CCCN1[C@H](c1ccc(SC3CCCCC3)cc1)[C@H]1C(=O)N(C)C(=O)[C@H]12	-9	24	16µM*	2%	-3	?
Cc1ccc2nc(-c3ccc(C)o3)c(NC3CCCC3)n2c1	.	.	13µM*	5%	.	11µM*
Cc1cccc(-c2nc3scc(CCNS(=O)(=O)c4ccc(F)cc4C)n3n2)c1	.	.	16µM*	0%	.	?
CN(C)CC[C@@H](c1ccccc1)c1ccccn1	.	.	.	3%[56.1 µM]	.	.
COc1ccc(-n2cc(CNCc3cccnc3)c(-c3cccc(F)c3)n2)cc1	0	?	?	4%	-7	?
CC1Cc2ccccc2N1C(=O)C1CCN(S(=O)(=O)c2cccs2)CC1 (configuration not stated)	19	-67*	-11%	-2%	47	?
O=C(CSc1oc(-c2ccc(F)cc2)nc1S(=O)(=O)c1ccc(Cl)cc1)c1ccccc1	.	.	15µM*	6%	.	16µM*
O=C(N(Cc1ccccc1)c1ccccn1)C12CC3CC(CC(C3)C1)C2	8	-24	16µM*	-5%	0	26µM*
CCOC(=O)Cc1nnc(Nc2ccc(C)cc2)c2ccccc12	10	-14	?	4%	1	-24%
N#Cc1nc(COc2ccc(Cl)cc2)oc1N1CCCCCC1	?	-59*	-25%	10%	-30	-9%
CCn1cc(C(=O)N2CCN(c3ccccn3)CC2)c(=O)c2cc(S(=O)(=O)N3CCC(C)CC3)ccc21	5	-5	-20%	5%	-1	-1%
CCOc1ccc(CSC(=N)N)cc1[N+](=O)[O-]	-3	-97*	?	2%	-1	23µM*
COc1ccc(OC)c(S(=O)(=O)N/N=C\c2c[nH]c3ccccc23)c1	6	i	9.2µM*	6%[56.1 µM]	0	18µM*
CCN(CC)CCSc1nnc2c3ccccc3n(Cc3ccccc3)c2n1	-12	-15	16µM*	.	?	23µM*
CN=C1C=CC(=C(c2ccc(N(C)C)cc2)c2ccc(N(C)C)cc2)C=C1	.	.	0.21µM*	.	.	0.21µM*
COc1ccc(N2CCN(C(=O)CCn3nc(C)c(S(=O)(=O)N4CCCC4)c3C)CC2)cc1	.	.	?	-1%	.	?
COc1cccc(NC(=O)Cn2c(=O)n(-c3ccccc3)c(=O)c3c2c2cc(OC)ccc2n3C)c1	.	.	-9%	3%	.	-13%
O=C(NC(=S)Nc1ccccn1)c1ccccc1	-8	8	?	.	.	-22%
SMILES	Six1-Eya2 blk	IL-1B inflam inh	TDP1 cell noCPT	TDP1 inh	CtBP-E1A blk	TDP1 cell CPT
COc1ccc(CCN2CN(S(=O)(=O)c3ccccc3)c3nc4ccccc4nc32)cc1OC	-7	-14	18µM*	5%	-5	21µM*
COc1cc2c(-c3ccc4cc[nH]c4c3)c(-c3ccsc3)oc(=O)c2cc1OC	-7	-19	21µM*	0%	-6	18µM*
CC(=O)Nc1nnc(SCC(=O)NC2CC2)s1	-1	10	12%	2%	-1	1%
CC1(C)CC(=O)C(=Cc2cn(-c3ccccc3)nc2-c2ccccc2)C(=O)C1	2	0	23µM*	.	2	23µM*
Oc1c(Cl)cc(CN2CCOCC2)c2cccnc12	-89*	95	1µM*	-4%[56.1 µM]	.	0.65µM*
O=S(=O)(Nc1ccc(Cc2ccncc2)cc1)c1ccc(Cl)cc1	6	-10	-80%	3%	19	-55%
O=C(/C=C/c1ccc(O)cc1)c1c(O)cc(O)cc1O	1	-8	-23%	2%	2	0%
COc1cc(/C=C2\SC(N)=NC2=O)cc(Cl)c1O	0	8	?	.	.	-24%
CCOC(=O)Cc1nnc2c(Nc3ccccc3F)nc3nonc3n12	-5	8	23µM*	1%	0	23µM*
COc1cc([C@H]2c3cc4c(cc3[C@@H](O[C@H]3O[C@H]5CO[C@@H](C)O[C@H]5[C@@H](O)[C@@H]3O)[C@@H]3COC(=O)[C@H]23)OCO4)cc(OC)c1O	.	.	.	3%[56.1 µM]	.	.
Cc1ccc(C)c(N2CCN(S(=O)(=O)c3cc(-c4cc(C)no4)ccc3C)CC2)c1	.	.	16µM*	3%	.	?
CC(C)c1ccc2c(c1)C1(NN=C(c3ccccc3)S1)C(=O)N2 (configuration not stated)	?	-13	6.5µM*	20%[56.1 µM]	-17	3.7µM*
Cc1ccc(C)c(OCCCCCn2ccnc2)c1	-3	-11	?	3%	-15	?
COC(=O)[C@H]1C[C@@]2(O)CN(S(=O)(=O)c3ccc(C)cc3)C[C@@]2(OC(=O)NC2CC2)C[C@H]1C(=O)OC	-2	9	-27%	.	0	4%
COC(=O)/C(=N/Nc1ccccc1)N1CCCc2ccccc21	-15	-27	?	5%	?	?
O=C1c2ccccc2NC(c2cccc(Cl)c2)N1N=C1CCCCCC1 (configuration not stated)	-2	?	-10%	3%	0	-5%
